HT1080 IDH1KD tx: HT-1080 IDH1 knockdown cell toxicity (counter line); HT-1080 IDH1 knockdown viability, ATP luminescence, 48 h; Potency, µM (series often up to 46.1 µM), most hits filed as cytotoxic; 2% of 360,000 active; AID 686971
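Luminescent ATP read-out (CellTiter-Glo, 10 min at room temperature) after 48 h compound exposure at 37 °C gave viability of IDH1-knockdown HT-1080 cells. Activity was normalised to DMSO and cell-free wells, then fitted as concentration-response curves.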
TGFb inhibitor: inhibitors of TGF-b signaling | HepG2 CAGA-GFP TGF-b/SMAD3 reporter, GFP fluorescence, 18 h; TGF-beta stimulated, 500 pg/mL final | AID 588855 | 1.2% of 410,000 active | Potency, µM (doses to about 46.1 µM), hits mostly inhibitors; further: nearly all actives have a fitted effect of over 65% in size
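Per well, imaged GFP fluorescence of HEPG2 CAGA-GFP cells gives the signal; cells get compound, then TGF-beta (500 pg/mL final), 18 h at 37 degrees C; %Activity versus -TGF-beta and +DMSO controls.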
IL1B secr inh: blocks inflammasome-driven IL-1 beta release. THP-1 LPS/ATP IL-1B secretion, AlphaLISA, 16 h; hits give low values. activity change, % at 57.5 µM. 4.7% of 360,000 active. AID 743279; in the data active means activity change below about -50%; inconclusive means mostly about -30% to -49%
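THP-1 cells pretreated 1 hr with compounds (up to 57.5 uM final), then stimulated with LPS (250 ng/mL final) plus ATP (1.25 mM final); secreted IL-1B measured by AlphaLISA after 16 hr, decreased signal indicating inhibition.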
HT1080NT lethal: kills 2HG-producing HT-1080-NT fibrosarcoma cells. Potency, µM (doses to about 46.1 µM), actives largely listed as cytotoxic. AID 686970. 1.6% of 360,000 active. HT-1080-NT fibrosarcoma viability, CellTiter-Glo ATP luminescence, 48 h;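 further: NT is the 2HG producing partner of a matched IDH1 knockdown line; nearly all actives have a fitted effect of over 55% in size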
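A 48-hour cytotoxicity screen used HT-1080-NT cells plated 2 hours before compound delivery. ATP-based CellTiter-Glo luminescence measured viability, normalized to DMSO and no-cell controls.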
HepG2 viability: counter-screen for TGF-b inhibitors: cytotoxicity in HepG2 cells; 0.76% of 410,000 active; AID 588856; Potency, µM (top dose mostly 46.1 µM), hits mostly cytotoxic; HepG2 CAGA-GFP viability, ATP luminescence, 18 h
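HepG2 CAGA-GFP cells (1000/well, DMEM with 1% FBS) received compound, then TGF-beta at 500 pg/mL final, and were incubated 18 hours at 37 degrees C. Viability was read by CellTiter-Glo luminescence. Media-only wells were set as complete cell-killing and DMSO as no toxicity.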
Giardia kill: Giardia lamblia killing. Giardia lamblia trophozoite viability. activity change, % at 7.66 µM, hits read low. 0.15% of 340,000 active. AID 540267; in the data active means activity change below about -80%; inconclusive means between about -30% and that limit;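 further: parasites exposed to compound for two days anaerobically before the ATP read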
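ATP-content bioluminescence gauges trophozoite survival. Cells (100/well) receive compound and incubate anaerobically for 48 hrs at 37 deg C; detection reagent follows for 15-30 min at room temperature.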
Of the large screens only hits and unclear results are named; the others gave an inactive call. Compounds with a hit are over-represented: about 6.5% of the library has one in this group of screens. Unless noted, the call rests on the fitted dose curve; in most records, active means well fitted curve in the direction sought with a large enough effect; inconclusive means small, poorly fitted or top-dose-only effect, or another doubt; inactive means no such curve, though single readings can be large; an effect the other way counts as inactive or inconclusive.

OCC1(CCOc2ccccc2)CCN(CC2=Cc3cc(Cl)ccc3OC2)CC1	HT1080 IDH1KD tx 18µM, TGFb inhibitor inconclusive, IL1B secr inh -93
CC1CC(C)CN(CCOc2ccc(Cl)cc2Cl)C1 (stereo not drawn)	IL1B secr inh -68
CCn1cc(C(=O)NCc2ccc(Cl)cc2)c(=O)c2cc(S(=O)(=O)N(C)C)ccc21	IL1B secr inh -69
Cc1ccc(NC(=O)Cc2nnc(SCC(=O)c3ccc(Br)cc3)n2C)cc1	HT1080 IDH1KD tx 11µM, HT1080NT lethal inconclusive
CC1CCN(CC2C(=O)O[C@@H]3C[C@@]4(C)CCC[C@H](C)C4=C[C@H]23)CC(C)(C)C1 (stereo partly drawn)	none (no result: IL1B secr inh)
Cc1ccc2nc(CSc3nnc(NC(=O)C(C)C)s3)cc(=O)n2c1	none (no result: HT1080 IDH1KD tx, IL1B secr inh, HT1080NT lethal, Giardia kill)
CC1CCN(S(=O)(=O)c2ccc3c(c2)C(=NO)c2cc(S(=O)(=O)N4CCC(C)CC4)ccc2-3)CC1	HT1080 IDH1KD tx 2.6µM, TGFb inhibitor 8.9µM, IL1B secr inh -89, HT1080NT lethal 1.5µM, HepG2 viability 1.3µM
COC(=O)c1cc(=O)n(CCc2ccccc2)c(=Nc2ccc(F)cc2)s1	HT1080NT lethal inconclusive
CCOc1ccc(C(F)(F)F)cc1NC(=O)COc1ccc(C(F)(F)F)cc1[N+](=O)[O-]	none
O=c1ccc2c([nH]1)CCCCCCCCCC2	none
COc1ccccc1C=NNc1ccc([N+](=O)[O-])cn1	none
CCC(C)c1ccc(NC(=S)N2CCN(C(=O)C3CCCO3)CC2)cc1 (stereo not drawn)	TGFb inhibitor inconclusive
Nc1nccc(/C=C/c2c(Cl)cccc2Cl)n1	HT1080 IDH1KD tx inconclusive, HT1080NT lethal inconclusive (no result: IL1B secr inh)
CCN(C(=O)CSc1ncccc1C(=O)Oc1cccc([N+](=O)[O-])c1)c1cccc(C)c1	IL1B secr inh -55
CSC1=NC(C)(C)C=C(/C=C/c2c(Cl)cccc2Cl)N1	HT1080 IDH1KD tx inconclusive, IL1B secr inh -97
COc1ccc(CCn2c(C)cc(C(=O)CCl)c2C)cc1OC	HT1080 IDH1KD tx inconclusive, TGFb inhibitor inconclusive, IL1B secr inh -100, HT1080NT lethal inconclusive
Cc1cc(=O)oc2cc(OCCCC[n+]3ccccc3)ccc12	none
CCOC(=O)c1[nH]c2ccc(OC)cc2c1NC(=S)N1CCN(c2ccccc2OC)CC1	HT1080 IDH1KD tx 13µM, TGFb inhibitor inconclusive, HT1080NT lethal inconclusive
Cc1nc2cccnc2n1-c1cccc(C(=O)NCCc2ccc(Cl)cc2)c1	none (no result: HT1080 IDH1KD tx, IL1B secr inh, HT1080NT lethal, Giardia kill)
Cc1ccc2[nH]c(=O)c(CN(CCc3ccccc3)C(c3nnnn3Cc3ccco3)C(C)C)cc2c1 (stereo not drawn)	HT1080 IDH1KD tx 16µM, IL1B secr inh -91, HT1080NT lethal inconclusive
COc1cc(C(=O)Oc2c(OC)cc(C(=S)N3CCOCC3)cc2OC)cc(OC)c1OC	none
CC(=O)Nc1cccc(NC(=O)Nc2cccc(F)c2)c1	TGFb inhibitor inconclusive
Cc1ccc(CNC(=O)c2ccc([N+](=O)[O-])o2)cc1	HT1080 IDH1KD tx inconclusive, IL1B secr inh inconclusive, HT1080NT lethal inconclusive, HepG2 viability 14µM, Giardia kill -86
CCCCN(C)C(=O)c1ccc(Nc2nc(C(N)CCc3ccccc3)cs2)nc1 (stereo not drawn)	HT1080 IDH1KD tx 23.1µM, TGFb inhibitor inconclusive, HT1080NT lethal 18.4µM (no result: Giardia kill)
CCCCN(C(=O)NC(=O)Nc1ccc(C)cn1)S(C)(=O)=O	none
O=C(O)CC(c1ccc(C(F)(F)F)cc1)N1Cc2ccccc2C1=O (stereo not drawn)	none
Cc1ccc(Nc2cc(C(=O)NCCc3ccccc3)c3ccccc3n2)c(C)c1	none (no result: HT1080 IDH1KD tx, IL1B secr inh, HT1080NT lethal, Giardia kill)
C[C@H](CO)N1C[C@H](C)[C@@H](CN(C)Cc2ccc(C(=O)O)cc2)Oc2ccc(NC(=O)Cn3cnnn3)cc2C1=O	none
CSCCC(NC(=O)c1ccc(Cl)c([N+](=O)[O-])c1)C(=O)N1CCN(C/C=C/c2ccccc2)CC1 (stereo not drawn)	IL1B secr inh -103
CC(C)CNC(=O)c1coc(=O)c(Br)c1	HT1080 IDH1KD tx 11µM, TGFb inhibitor 14µM, HT1080NT lethal inconclusive
CN1CCC(C)(C(=O)Nc2cccc3c2CCCC3)C1 (stereo not drawn)	none (no result: Giardia kill)
Cc1ccc(Nc2nc(N)nc(-c3oc4ccccc4c3C)n2)cc1	HT1080 IDH1KD tx 0.01µM, TGFb inhibitor inconclusive, HT1080NT lethal 0.0065µM
COc1ccc(S(=O)(=O)N(C)C)cc1NCC(=O)Nc1ccc(Br)cc1F	IL1B secr inh inconclusive
CC1CCN(C2=C(NS(=O)(=O)c3ccc(Br)cc3)C(=O)c3ccccc3C2=O)CC1	TGFb inhibitor inconclusive, IL1B secr inh inconclusive, HT1080NT lethal 18.4µM, Giardia kill inconclusive
Nn1c(Cc2cccc3ccccc23)nnc1SCc1ccc(Cl)c(Cl)c1	HT1080 IDH1KD tx inconclusive, TGFb inhibitor inconclusive, IL1B secr inh -71.7, HT1080NT lethal inconclusive
O=S(=O)(c1ccccc1)N1CCN(c2cccc(Cl)c2)CC1	Giardia kill inconclusive
Clc1ccc(OCCN2CCCCC2)c(Cl)c1	HT1080 IDH1KD tx inconclusive
Cc1cccc(OC(=O)NCCOC(=O)N(O)c2ccc(Cl)cc2)c1	IL1B secr inh -79
Cc1c(Cl)cccc1NC(=O)C(=O)NNS(=O)(=O)c1ccc(F)cc1	none
COc1cc(C)ccc1OCCCOc1cc(C)ccc1Cl	none
CCOC(=O)C1(CCOc2ccccc2)CCN(Cc2ccc(O)cc2)CC1	none
CC[C@]12c3[nH]c4ccc(OC)cc4c3CCN1C(=O)C(CC(=O)NC/C=C(\C)CCC=C(C)C)C[C@@H]2C(=O)N1CCN(C(=O)c2ccco2)CC1 (stereo partly drawn)	TGFb inhibitor inconclusive, IL1B secr inh -53
O=C(NCC1OCCc2ccccc21)c1ccc(NC(=O)c2ccc(Cl)cc2)cc1 (stereo not drawn)	HT1080 IDH1KD tx inconclusive, TGFb inhibitor inconclusive, HT1080NT lethal 21µM
NC(Cc1ccc(C(F)(F)F)cc1)c1csc(Nc2ccc(C(=O)NCc3ccco3)cn2)n1 (stereo not drawn)	HT1080 IDH1KD tx 7.31µM, TGFb inhibitor inconclusive, HT1080NT lethal 11.6µM, HepG2 viability 20µM (no result: Giardia kill)
COCCN(C(=O)COC(=O)CC(C)c1ccccc1)c1c(N)n(Cc2ccccc2)c(=O)[nH]c1=O (stereo not drawn)	none
COc1cc(CN2CCNC(=O)C2CC(=O)N2CCCN(C(C)=O)CC2)cc(OC)c1 (stereo not drawn)	none
O=C(O)c1cc(-c2ccc3c(c2)OCO3)nc2ccc(Cl)cc12	none
CCOc1ccc(NC(=O)c2nc(S(=O)(=O)Cc3ccc(F)cc3)ncc2Cl)cc1	TGFb inhibitor 11µM (no result: HT1080 IDH1KD tx, IL1B secr inh, HT1080NT lethal, Giardia kill)
NC(=O)CC(NC(=O)Cc1cccc2ccccc12)c1ccc(NC2CC3CCC2C3)c([N+](=O)[O-])c1 (stereo not drawn)	TGFb inhibitor inconclusive, HepG2 viability 3.5µM
CN(C)CC/C=C1\c2ccc(F)cc2Sc2cc(F)c(Cl)cc21	HT1080 IDH1KD tx inconclusive, TGFb inhibitor inconclusive, IL1B secr inh -61, HT1080NT lethal inconclusive, HepG2 viability 18µM
COc1ccc(Nc2nnc(-c3ccc(O)cc3)c3ccccc23)cc1C(N)=O	none
CCOc1ccc(-n2c(C)c(C(=O)OC)c3cc(O)ccc32)cc1	none

Compound activity (PubChem BioAssay)
